9 compounds from PubChem BioAssay (NCI) can be followed below.

About 83,000 compounds went through this panel and 20% of them were active in at least one assay; those are over-represented in the sample as a whole.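 The endpoint reported here, percent growth, reads 100 for growth as untreated, 0 for no net growth and -100 for all cells dead.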 Values without a mark were called inactive. Active and inactive are the calls of the source. How the source made its calls: active means growth percent below 10; inactive means the rest.

Some test systems named below: SR leukemia; RPMI-8226 leukemia; OVCAR-5 ovarian; OVCAR-4 ovarian; SK-OV-3 ovarian; IGROV1 ovarian; OVCAR-3 ovarian; HS 578T breast; NCI/ADR-RES ovarian; T-47D breast; BT-549 breast; MDA-MB-435 melanoma; SW-620 colon; MCF7 breast; HCT-116 colon; HCC-2998 colon; KM12 colon; OVCAR-8 ovarian.
Assay in all cases: NCI-60 one-dose screen, 48 h (100 = growth as untreated, 0 = no growth, -100 = all killed)
What all share (settings): 10 µM unless noted

`C=CCn1c(-c2nc3ccc(C(=C(C#N)C#N)c4ccccc4)cc3[nH]2)cc2cc(Br)ccc21`: the growth is 50.5% in the assay with SR leukemia; 35.7% with RPMI-8226 leukemia; 77.5% in the assay with OVCAR-5 ovarian; 54.5% in the assay with OVCAR-4 ovarian; 63.9% in the assay with SK-OV-3 ovarian; 65.1% in the assay on IGROV1 ovarian. Besides, the growth is 51.2% in the assay with OVCAR-3 ovarian; 64.4% in the assay with HS 578T breast; 54.2% with NCI/ADR-RES ovarian; 43% in the assay on T-47D breast; 71.3% with BT-549 breast; 75.2% in the assay with MDA-MB-435 melanoma. In addition, the growth in the assay with SW-620 colon was 61.2%; with MCF7 breast, 0.939% (active); in the assay with HCT-116 colon, 27.4%; with HCC-2998 colon it was 61.2%; with KM12 colon, 34.1%.
With `CN1c2ccccc2Sc2cc(C=C(C#N)C#N)ccc21`, the growth is 105% in the assay with SR leukemia; 103% in the assay on RPMI-8226 leukemia; 94.4% in the assay on OVCAR-8 ovarian; 38% with OVCAR-5 ovarian; 105% in the assay on OVCAR-4 ovarian; 75.6% in the assay on IGROV1 ovarian. Moreover, the growth is 106% in the assay on OVCAR-3 ovarian; 89.3% in the assay with HS 578T breast; 89.7% with NCI/ADR-RES ovarian; 92.6% with T-47D breast; 110% in the assay with BT-549 breast; 103% in the assay with MDA-MB-435 melanoma. The growth with SW-620 colon was 90.9%; with MCF7 breast, 54.6%; with HCT-116 colon it was 105%; with HCC-2998 colon, 97.3%; in the assay with KM12 colon, 103%.
With `O=c1[nH]c(Sc2sc3ccc(Cl)cc3c2CBr)nc(=S)[nH]1`, the growth in the assay on SR leukemia was 7.03% (active); in the assay on RPMI-8226 leukemia it was 24.2%; with OVCAR-5 ovarian, 49.3%; in the assay on OVCAR-4 ovarian, 40.7%; in the assay with SK-OV-3 ovarian it was 18.4%; in the assay on IGROV1 ovarian it was 4.63% (active). For the same compound, the growth with OVCAR-3 ovarian is 56%; in the assay on HS 578T breast, 19.3%; with NCI/ADR-RES ovarian it was 65.3%; in the assay on T-47D breast it was -0.0992% (active); with BT-549 breast, 48.5%; in the assay with MDA-MB-435 melanoma, 15.1%. The growth is 40.4% with SW-620 colon; 15.2% in the assay on MCF7 breast; 38.6% with HCT-116 colon; 48.5% in the assay on HCC-2998 colon; 12.8% with KM12 colon.
`COC(=O)/C=C/c1c(C2(C)NC(=O)c3ccccc3N2)c(=O)oc2ccc(Cl)cc12` (stereo not drawn): the growth in the assay with SR leukemia was 108%; in the assay on RPMI-8226 leukemia, 94.7%; in the assay on OVCAR-5 ovarian, 101%; with OVCAR-4 ovarian, 98.7%; in the assay with SK-OV-3 ovarian, 106%; in the assay on IGROV1 ovarian, 68.1%. Moreover, the growth was 102% with OVCAR-3 ovarian; 90.9% in the assay on HS 578T breast; 98.3% in the assay with NCI/ADR-RES ovarian; 91.6% with T-47D breast; 87.4% in the assay with BT-549 breast; 102% with MDA-MB-435 melanoma. For the same compound, the growth with SW-620 colon is 96.3%; in the assay with MCF7 breast it was 86.9%; in the assay on HCT-116 colon it was 88.6%; with HCC-2998 colon it was 102%; in the assay with KM12 colon, 93.4%.
For the compound `CN1CCN(c2ccc(/C=N/n3cnc4oc(-c5ccccc5)cc4c3=N)cc2)CC1`, the growth in the assay with SR leukemia is 36.6%; with RPMI-8226 leukemia, 87.9%; with OVCAR-5 ovarian, 76.2%; in the assay with OVCAR-4 ovarian, 83.1%; with SK-OV-3 ovarian, 71.3%; with IGROV1 ovarian, 36.7%. In addition, the growth is 90.2% in the assay with OVCAR-3 ovarian; 63.8% with HS 578T breast; 81.3% with NCI/ADR-RES ovarian; 84.1% in the assay with T-47D breast; 89.7% in the assay with BT-549 breast; 94.7% in the assay on MDA-MB-435 melanoma. For the same compound, the growth in the assay on SW-620 colon was 94%; in the assay on MCF7 breast, 81.1%; with HCT-116 colon it was 73.9%; in the assay with HCC-2998 colon it was 101%; with KM12 colon, 63.7%.
In the case of `Cc1ccc(-c2nnc(SCc3ccc(O)c4ncccc34)n2-c2ccccc2)cc1`, the growth in the assay on SR leukemia is 12.1%; in the assay on RPMI-8226 leukemia it was 7.99% (active); in the assay with OVCAR-5 ovarian, 37.5%; in the assay on OVCAR-4 ovarian, 13.8%; in the assay with SK-OV-3 ovarian, 5.69% (active); with IGROV1 ovarian it was 8.07% (active). The growth in the assay on OVCAR-3 ovarian was 16.2%; in the assay with HS 578T breast, -3.23% (active); in the assay with NCI/ADR-RES ovarian, 2.09% (active); in the assay on T-47D breast, 5.79% (active); in the assay with BT-549 breast, 18.4%; in the assay with MDA-MB-435 melanoma, 9.9% (active). Moreover, the growth was 12.9% with SW-620 colon; 4.47% (active) with MCF7 breast; 6.12% (active) in the assay on HCT-116 colon; 22.3% in the assay on HCC-2998 colon; 2.4% (active) in the assay with KM12 colon.
`CCO/C=N/C1=C(C#N)C(c2ccc(Cl)cc2)c2sc3c(CC)cccc3c2O1` (stereo not drawn): the growth in the assay on SR leukemia is 18%; in the assay on RPMI-8226 leukemia it was 9.39% (active); in the assay on OVCAR-5 ovarian, 36.9%; with OVCAR-4 ovarian, 76.5%; with SK-OV-3 ovarian, 58.2%; with IGROV1 ovarian it was 23%. Further, the growth is -20.5% (active) in the assay with OVCAR-3 ovarian; 18.4% in the assay with HS 578T breast; 14.9% with NCI/ADR-RES ovarian; 26.9% in the assay with T-47D breast; 59.6% in the assay on BT-549 breast; -43.2% (active) with MDA-MB-435 melanoma. For the same compound, the growth in the assay with SW-620 colon is 32.3%; in the assay with MCF7 breast it was 16.2%; with HCT-116 colon it was 23.1%; in the assay with HCC-2998 colon, 23.6%; with KM12 colon it was 15.3%.
Consider `Cc1ccc(NC(=S)NNC(=S)Nc2ccc(C)cc2)cc1`, for which the growth in the assay on SR leukemia is 90%; in the assay on RPMI-8226 leukemia, 104%; in the assay with OVCAR-5 ovarian, 104%; in the assay on OVCAR-4 ovarian it was 100%; with SK-OV-3 ovarian it was 111%; in the assay with IGROV1 ovarian, 103%. Also, the growth is 127% in the assay on OVCAR-3 ovarian; 110% in the assay with HS 578T breast; 104% in the assay on NCI/ADR-RES ovarian; 101% in the assay on T-47D breast; 92.9% in the assay on BT-549 breast; 102% with MDA-MB-435 melanoma. Also, the growth in the assay on SW-620 colon is 108%; with MCF7 breast it was 91.1%; in the assay on HCT-116 colon, 106%; in the assay with HCC-2998 colon it was 110%; with KM12 colon it was 101%.
Regarding `COc1ccc(NC2=C(Cl)C(=O)c3nc(C)ccc3C2=O)cc1OC`, the growth was 0.922% (active) in the assay with SR leukemia; 47.3% in the assay on RPMI-8226 leukemia; 105% with OVCAR-5 ovarian; 71.4% with OVCAR-4 ovarian; 91.8% in the assay on SK-OV-3 ovarian; 19.6% in the assay with IGROV1 ovarian. In addition, the growth in the assay on OVCAR-3 ovarian is 13.2%; in the assay with HS 578T breast, 119%; in the assay on NCI/ADR-RES ovarian it was 94.7%; in the assay on T-47D breast it was 14.9%; with BT-549 breast, 126%; with MDA-MB-435 melanoma, -67.2% (active). The growth is 72.2% in the assay on SW-620 colon; 59% with MCF7 breast; 55.8% with HCT-116 colon; 104% with HCC-2998 colon; 98.2% in the assay on KM12 colon.
